Results on ten compounds are retold here after PubChem BioAssay (Tox21).

“And” between values parts separate entries of the source, which are not always exact repeats. Identical values can stand only once. Results filed as inconclusive are left out. Some structures have more than one record in an assay (separate samples or runs), and their calls can disagree. The source made the active and inactive calls. Unless noted, the call rests on the fitted dose curve; in most records, active means well fitted curve in the direction sought with a large enough effect in the repeat runs; inconclusive means weak or mixed curves; inactive means no such curve, though single readings can be large; an effect the other way counts as inactive or inconclusive.

Experiment [1] can be described thus: qHTS assay to identify small molecule antagonists of the glucocorticoid receptor (GR) signaling pathway - cell viability counter screen (AID 720693). Further: nearly all actives have a fitted effect of over 55% in size. For orientation: In qHTS, concentration-response curves come from the screen itself.
Experiment [2] in a line: qHTS assay for identifying genotoxic compounds that show differential cytotoxicity against isogenic chicken DT40 cell lines with known DNA damage response pathways - wild type cell line (AID 743012). Further: nearly all actives have a fitted effect of over 60% in size. The essentials:
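Endpoint: CellTiter-Glo luminescence, 30 min RT. Cells: wild type DT40, 300/well. Exposure: compounds in DMSO, 40 h, 37 C/5% CO2, after ~0.5 h pre-incubation.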

Experiment [3] is described as follows: qHTS assay for identifying genotoxic compounds that show differential cytotoxicity against isogenic chicken DT40 cell lines with known DNA damage response pathways - Rev3 mutant cell line (AID 743014). Further: nearly all actives have a fitted effect of over 55% in size.
Experiment [4] is described as follows: qHTS assay for identifying genotoxic compounds that show differential cytotoxicity against isogenic chicken DT40 cell lines with known DNA damage response pathways - Rad54/Ku70 mutant cell line (AID 743015). Further: nearly all actives have a fitted effect of over 60% in size. Further: potency means the concentration at half of the fitted maximal effect.
The nature of experiment [5]: qHTS assay to identify small molecule antagonists of the androgen receptor (AR) signaling pathway - cell viability counter screen (AID 743033; further: nearly all actives have a fitted effect of over 45% in size).
Experiment [6] is described as follows: qHTS assay to identify small molecule antagonists of the androgen receptor (AR) signaling pathway using the MDA cell line - cell viability counter screen (AID 743041; further: nearly all actives have a fitted effect of over 45% in size). Put shortly: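 Using the breast carcinoma line MDA-kb2 AR-luc, test chemicals were co-incubated with R1881 for 16 h; CellTiter-Fluor reagent, added at 15.5 h, provided a fluorescence measure of live cells.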

Experiment [7] in a line: qHTS assay to identify small molecule antagonists of the thyroid receptor (TR) signaling pathway - cell viability counter screen (AID 743064). Further: nearly all actives have a fitted effect of over 50% in size. Further: potency means the concentration at half of the fitted maximal effect. Put shortly:
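In-well cytotoxicity read by CellTiter-Fluor (30 min, 37 C) following 23.5 h exposure of GH3 cells bearing a TRE-luciferase sensor. Compounds were added alongside 1 nM (final) T3 to drive TR transactivation.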

Experiment [8] is described as follows: qHTS assay to identify small molecule antagonists of the thyroid receptor (TR) signaling pathway (AID 743065). Further: series mostly up to about 70 µM; nearly all actives have a fitted effect of over 55% in size. The essentials:
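Antagonism measured as loss of luciferase signal in GH3 cells stably carrying a TRE-luciferase reporter, co-treated with compound and T3 (1 nM final) for 23.5 h at 37 C. Viability was read in the same well by CellTiter-Fluor.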

Experiment [9] deals with thyroid hormone receptor (rat, GH3 cells). As to the kind of experiment: qHTS assay to identify small molecule agonists of the thyroid receptor (TR) signaling pathway (AID 743066; calls by dose curve).
Experiment [10] in a line: qHTS assay to identify small molecule antagonists of the estrogen receptor alpha (ER-alpha) signaling pathway - cell viability counter screen (AID 743074; calls by dose curve; further: nearly all actives have a fitted effect of over 45% in size).
The nature of experiment [11]: qHTS assay to identify small molecule antagonists of the estrogen receptor alpha (ER-alpha) signaling pathway using the BG1 cell line - cell viability counter screen (AID 743081).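 Further: compound given together with 17beta-estradiol as the ER stimulus; series mostly up to about 70 µM; nearly all actives have a fitted effect of over 45% in size.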
For experiment [12], the target named is Aromatase (Homo sapiens) (UniProt P11511). As to the kind of experiment: qHTS assay to identify aromatase inhibitors (AID 743083). Further: series mostly up to about 70 µM; nearly all actives have a fitted effect of over 55% in size.
Aromatase (Homo sapiens), sequence (P11511 whole entry, looked up): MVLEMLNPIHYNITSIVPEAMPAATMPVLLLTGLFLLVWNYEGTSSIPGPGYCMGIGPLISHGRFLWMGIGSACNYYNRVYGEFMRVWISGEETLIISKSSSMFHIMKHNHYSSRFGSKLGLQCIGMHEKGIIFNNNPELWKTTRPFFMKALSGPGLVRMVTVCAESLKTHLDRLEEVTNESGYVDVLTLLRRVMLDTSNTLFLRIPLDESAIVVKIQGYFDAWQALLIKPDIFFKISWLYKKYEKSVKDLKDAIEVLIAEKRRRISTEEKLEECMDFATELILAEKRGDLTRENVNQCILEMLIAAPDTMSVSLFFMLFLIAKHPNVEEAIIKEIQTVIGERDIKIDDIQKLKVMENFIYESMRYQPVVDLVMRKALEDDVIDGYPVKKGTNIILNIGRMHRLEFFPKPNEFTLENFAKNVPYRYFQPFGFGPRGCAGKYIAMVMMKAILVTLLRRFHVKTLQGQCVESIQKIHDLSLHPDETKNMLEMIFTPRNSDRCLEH
The target of experiment [13] is Estrogen receptor (Homo sapiens) (UniProt P03372). Description: qHTS assay to identify small molecule agonists of the estrogen receptor alpha (ER-alpha) signaling pathway (AID 743075; calls by dose curve).
Estrogen receptor (Homo sapiens), sequence (P03372 whole entry, looked up): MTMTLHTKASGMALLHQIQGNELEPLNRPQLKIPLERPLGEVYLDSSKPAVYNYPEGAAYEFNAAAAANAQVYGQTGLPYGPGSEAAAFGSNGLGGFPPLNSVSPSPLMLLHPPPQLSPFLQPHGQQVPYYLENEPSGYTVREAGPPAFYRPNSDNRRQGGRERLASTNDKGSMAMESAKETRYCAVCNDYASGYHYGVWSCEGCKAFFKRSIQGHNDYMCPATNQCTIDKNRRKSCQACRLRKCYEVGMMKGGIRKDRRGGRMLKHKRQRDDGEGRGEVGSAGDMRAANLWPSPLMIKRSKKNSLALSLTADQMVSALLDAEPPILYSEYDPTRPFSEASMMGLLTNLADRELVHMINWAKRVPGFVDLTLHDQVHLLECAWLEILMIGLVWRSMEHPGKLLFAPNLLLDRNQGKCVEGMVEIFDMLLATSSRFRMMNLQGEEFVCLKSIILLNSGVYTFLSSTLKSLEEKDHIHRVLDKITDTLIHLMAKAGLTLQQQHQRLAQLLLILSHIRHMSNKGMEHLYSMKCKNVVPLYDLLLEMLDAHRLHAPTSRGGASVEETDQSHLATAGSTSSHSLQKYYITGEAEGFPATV
Experiment [14] is described as follows: qHTS assay to identify small molecule antagonists of the estrogen receptor alpha (ER-alpha) signaling pathway using the BG1 cell line (AID 743080; calls by dose curve;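 further: BG1 cells stimulated with 17beta-estradiol alongside compound; series mostly up to about 70 µM; nearly all actives have a fitted effect of over 25% in size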). The essentials: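 Readout is ONE-Glo luminescence, taken 30 min at room temperature after reagent addition, preceded by a CellTiter-Fluor viability read; BG1-Luc-4E2 cells had received compound and 17beta-estradiol for 21.5 h at 37 C.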

Experiment [15] addresses Estrogen receptor (Homo sapiens) (UniProt P03372). Description: qHTS assay to identify small molecule antagonists of the estrogen receptor alpha (ER-alpha) signaling pathway (AID 743069; active means well fitted curve in the direction sought with a large enough effect in the signal ratio in the repeat runs, not every such curve was filed as active; the % refers to the signal ratio). Put shortly:
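Fluorescence intensity from a beta-lactamase FRET substrate served as the read-out. Cells: HEK293 with stably integrated ER-alpha-UAS-bla reporter. Agonist 17beta-estradiol was co-added with compounds; incubation 18 hr at 37C, substrate 2 hr at room temperature.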

For experiment [16] the target is unchanged. As to the kind of experiment: qHTS assay to identify small molecule agonists of the estrogen receptor alpha (ER-alpha) signaling pathway using the BG1 cell line (AID 743079). Further: nearly all actives have a fitted effect of over 20% in size.

For `CC(C)CCCCCCOC(=O)c1ccc(C(=O)OCCCCCCC(C)C)c(C(=O)OCCCCCCC(C)C)c1`, the Potency result in experiment [1], in [2], in experiment [3], in [4], in [5] and in [6] was “inactive” each time. In addition, the Potency entry in experiment [7], in experiment [8], in experiment [9], in [11] and in [12] was “inactive” each time. In addition, in [10], the compound was called inactive.

As for `CN(c1nccc(=O)[nH]1)C1CCN(c2nc3ccccc3n2Cc2ccc(F)cc2)CC1`, the Potency entry in experiment [1], in experiment [2], in [3], in experiment [4], in [5] and in [6] was “inactive” throughout. For the same compound, the Potency result in experiment [7], in experiment [9], in [13], in [14], in experiment [11] and in experiment [12] was “inactive” each time. Also, the result in experiment [10] was inactive.

For the compound `S=C(S)NCCNC(=S)S`, the Potency entry in [1], in experiment [2], in experiment [3], in [4], in [5] and in experiment [6] was “inactive” throughout. In addition, the Potency result in experiment [7], in [8], in experiment [9], in experiment [11] and in [12] was “inactive” throughout.

On to `Cc1ccc(C(C)c2ccc(C)c(C)c2)cc1C`, for which the Potency entry in [1], in experiment [2], in experiment [3], in experiment [4], in experiment [5] and in experiment [6] was “inactive” throughout. Further, the Potency result in [7], in experiment [9], in experiment [15], in experiment [13], in experiment [16] and in experiment [14] was “inactive” each time. Besides, the Potency entry in experiment [11] and in experiment [12] was “inactive” each time. For the same compound, in experiment [10], the call was inactive.

For the compound `NC[C@H]1O[C@H](O[C@H]2[C@H](O)[C@@H](O[C@H]3O[C@H](CO)[C@@H](O)[C@H](N)[C@H]3O)[C@H](N)C[C@@H]2N)[C@H](O)[C@@H](O)[C@@H]1O`, the Potency entry in experiment [1], in [2], in experiment [3], in experiment [5], in [6] and in experiment [9] was “inactive” throughout. The Potency entry in experiment [14], in [11] and in [12] was “inactive” throughout. The Potency entry in [4] is “inactive and 1.89 µM (active)”; in experiment [7], “inactive and 1.89 µM (active)”. The call in [10] was inactive.

`CCCC[C@H]1CN(CC2CCOCC2)C(=O)OC12CCN(C1(C)CCN(C(=O)c3c(C)ncnc3C)CC1)CC2`: the Potency entry in experiment [1], in experiment [2], in [3], in experiment [4], in experiment [5] and in experiment [6] was “inactive” each time. Also, the Potency entry in experiment [7], in [9], in experiment [11] and in [12] was “inactive” each time. In addition, the outcome in experiment [10] was inactive.

In the case of `C[Si](C)O[Si](C)(C)O[Si](C)(C)O[Si](C)C`, the Potency result in [1], in [2], in experiment [3], in experiment [4], in experiment [5] and in experiment [6] was “inactive” throughout. Moreover, the Potency result in experiment [7], in experiment [8], in experiment [15], in experiment [13], in [16] and in [14] was “inactive” throughout. In addition, the Potency result in experiment [11] and in experiment [12] was “inactive” in each case. Further, the outcome in [10] was inactive.

With `C1=Cc2ccccc2C1`, the Potency entry in experiment [1], in experiment [2], in [3], in experiment [4], in [5] and in experiment [6] was “inactive” each time. Moreover, the Potency entry in [7], in experiment [9], in [15], in [13], in experiment [14] and in [11] was “inactive” each time. The Potency result in experiment [12] was “inactive”. Moreover, in [10], the compound was called inactive.

As for `CCCCCCCCCCCCCCCC(=O)OC/C=C(C)/C=C/C=C(C)/C=C/C1=C(C)CCCC1(C)C`, the Potency entry in experiment [1], in experiment [2], in experiment [3], in experiment [4], in experiment [5] and in [6] was “inactive” each time. Also, the Potency entry in [7], in experiment [9], in experiment [11] and in [12] was “inactive” each time. The compound was called inactive in experiment [10].

Consider `O=C(Cl)c1c(Cl)cccc1Cl`, for which the Potency result in experiment [1], in [2], in experiment [3], in experiment [4], in experiment [5] and in experiment [6] was “inactive” in each case. Further, the Potency entry in experiment [8], in experiment [9], in experiment [15], in [13], in experiment [16] and in experiment [14] was “inactive” each time. The Potency entry in [11] and in experiment [12] was “inactive” in each case. The compound was classed as inactive in experiment [10].
